# Measured values taken from PubChem BioAssay (Tox21).
# Values joined by “and” are separate entries in the source; they are usually repeats but may differ in a detail not shown here. Equal values may be shown once. Records with an inconclusive call do not appear. Where a call stands in place of a potency, no number is given. Some structures have more than one record in an assay (separate samples or runs), and their calls can disagree. Active and inactive are the calls of the source. Unless noted, calls follow the shape of the dose curve; as a rule, active = well fitted curve in the direction sought with a large enough effect in the repeat runs; inconclusive = weak or mixed curves; inactive = no such curve, though single readings can be large; an effect the other way counts as inactive or inconclusive.
# How the values were obtained:
# [1] = qHTS assay for small molecule agonists of the p53 signaling pathway (AID 651631; calls by dose curve; also: nearly all actives have a fitted effect of over 15% in size)
# Outline: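 p53RE-bla HCT-116 cells; compounds 16 h, 37 °C; LiveBLAzer B/G FRET substrate 2 h RT; fluorescence intensity read-out, qHTS format.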
# [2] = qHTS assay for small molecules that induce genotoxicity in human embryonic kidney cells expressing luciferase-tagged ATAD5 (AID 651632); also: nearly all actives have a fitted effect of over 15% in size
# Outline: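 Cells were seeded at 2,000 per well, dosed with compound, and incubated 16 hr at 37C in 5% CO2. Luciferase activity was then quantified after a 30 min room-temperature incubation with Amplite.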
# [3] = qHTS assay for small molecule agonists of the p53 signaling pathway - cell viability (AID 651633; calls by dose curve;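 also: p53RE-bla HCT reporter cells with a stable beta-lactamase p53 reporter; series mostly up to about 83 µM; nearly all actives have a fitted effect of over 30% in size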)
# Outline: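 Viability counter-read: CellTiter-Glo luminescence (30 min, room temperature) in the same p53RE-bla plates. These plates had been exposed to compounds for 16 h at 37 C.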
# [4] = qHTS assay for small molecules that induce genotoxicity in human embryonic kidney cells expressing luciferase-tagged ATAD5 - cell viability (AID 651634; calls by dose curve; also: nearly all actives have a fitted effect of over 25% in size)
# Outline: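 Cells (HEK293T, luciferase-tagged ATAD5) are seeded at 2,000 per well, dosed with compound or DMSO vehicle, and incubated 15.5 hr at 37C and 5% CO2. CellTiter-Fluor is added for 30 min before fluorescence is measured.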
# [5] = qHTS assay for small molecule disruptors of the mitochondrial membrane potential - cell viability (AID 720634; calls by dose curve;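 also: human HepG2 liver cancer cells; series mostly up to about 83 µM; nearly all actives have a fitted effect of over 20% in size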)
# Outline: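 Cytotoxicity was measured by ATP quantitation in HepG2 wells that had first been treated with compound for 1 hr and stained with m-MPI dye; CellTiter-Glo incubation was 30 min at room temperature.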
# [6] = qHTS assay for small molecule disruptors of the mitochondrial membrane potential (AID 720635); also: potency is read from the fitted curve at half-maximal effect
# Outline: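 Mitochondrial membrane potential tracked with Mito-MPS dye, red aggregates (ex 540/em 590 nm) against green monomers (ex 490/em 535 nm). Compound treatment 1 hr at 37C, dye 30 min in HepG2.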
# [7] = qHTS assay to test for compound auto fluorescence at 590 nm (red) in HepG2 cells (AID 720674)
# Outline: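 Red autofluorescence (Ex/Em 540/590 nm, Rose Bengal sodium equivalents) was measured in HepG2 cells, 2,000 per well in MEM plus 10% FBS, plated overnight at 37 C. Readings were taken 1 hr after adding 23 nL compound or DMSO, at 37 C and 5% CO2.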
# [8] = qHTS assay to test for compound auto fluorescence at 535 nm (green) in HepG2 cells (AID 720675)
# [9] = qHTS assay to test for compound auto fluorescence at 460 nm (blue) in HEK293 cells (AID 720678)
# Outline: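 Blue read-out at excitation 405 nm and emission 460 nm follows overnight compound exposure of HEK293 cells at 37C in 5% CO2. Activity is given as auto fluorescence equivalency to triamterene.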
# [10] = qHTS assay to test for compound auto fluorescence at 590 nm (red) in HEK293 cells (AID 720679)
# Outline: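 Red channel, Ex/Em 540/590nm; signal expressed as equivalency to Rose Bengal sodium. HEK293, 2,000 cells/well, 10% dialyzed FBS; 23 nL compound pinned after 4-5 hr attachment; overnight 37C/5% CO2 before reading.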
SMILES,Potency [1],outcome [2],Potency [3],Potency [4],Potency [5],Potency [6],outcome [7],outcome [8],outcome [9],outcome [10]
CC(O)COCC(C)O (configuration not stated),inactive,inactive,inactive,inactive,inactive,inactive,inactive,inactive,inactive,inactive
O=S1(=O)CC=CC1,inactive,inactive,inactive,inactive,inactive,inactive,inactive,inactive,inactive,inactive
Cc1cccc(O)c1,inactive,inactive,inactive,inactive,inactive,inactive,inactive,inactive,inactive,inactive
O=C(O)c1cc(=O)c2c(OCC(O)COc3cccc4oc(C(=O)O)cc(=O)c34)cccc2o1,inactive,inactive,inactive,inactive,inactive,inactive,inactive,inactive,inactive,–
ON=C1CCCCC1,inactive,inactive,inactive,inactive,inactive,inactive,inactive,inactive,inactive,–
O=S(=O)(O)c1ccc2ccccc2c1,inactive,inactive,inactive,inactive,inactive,inactive,inactive,inactive,inactive,inactive
Nc1ccccc1[N+](=O)[O-],inactive,inactive,inactive,inactive,inactive,48.6 µM (active),inactive,inactive,inactive,–
CC(=O)c1ccccc1,inactive,inactive,inactive,inactive,inactive,inactive,inactive,inactive,inactive,inactive
O=C(O)c1ccc(C(=O)O)cc1,inactive,inactive,inactive,inactive,inactive,inactive,inactive,inactive,inactive,–
CC(C)(N)CO,inactive,inactive,inactive,inactive,inactive,inactive,inactive,inactive,inactive,inactive
Fc1ccc(Br)cc1,inactive,inactive,inactive,inactive,inactive,inactive,inactive,inactive,inactive,inactive
CC(=O)Nc1cccc(O)c1,inactive,inactive,inactive,inactive,inactive,inactive,inactive,inactive,inactive,inactive
O=C=NCCCCCCN=C=O,inactive,inactive,inactive,inactive,inactive,inactive,inactive,inactive,inactive,inactive
CCCCCCCCCCCCCCO,inactive,inactive,inactive,inactive,inactive,61.1 µM (active),inactive,inactive,inactive,inactive
c1ccc2scnc2c1,inactive,inactive,inactive,inactive,inactive,inactive,inactive,inactive,inactive,inactive
O=C1CCC(N2C(=O)c3ccccc3C2=O)C(=O)N1 (configuration not stated),inactive,inactive,inactive,inactive,inactive,inactive,inactive,inactive,inactive,inactive
CCC(O)OC(O)CC (configuration not stated),inactive,inactive,inactive,inactive,inactive,inactive,inactive,inactive,inactive,inactive
O=c1[nH]nnc2ccccc12,inactive,inactive,inactive,inactive,inactive,inactive,inactive,inactive,inactive,–
CCCCCCCC(=O)OC,inactive,inactive,inactive,inactive,inactive,inactive,inactive,inactive,inactive,–

SMILES,Potency [1],outcome [2],Potency [3],Potency [4],Potency [5],Potency [6],outcome [7],outcome [8],outcome [9],outcome [10]
CCCCCCOCCO,inactive,inactive,inactive,inactive,inactive,inactive,inactive,inactive,inactive,–
C=C(C)C(=O)OCCOCCOCCOC(=O)C(=C)C,inactive,inactive,inactive,inactive,inactive,inactive,inactive,inactive,inactive,inactive
CCCCOC(=O)COc1ccc(Cl)cc1Cl,inactive,inactive,inactive,inactive,inactive,inactive,inactive,inactive,inactive,–
O=C(CC(C(=O)OC1CCCCC1)S(=O)(=O)O)OC1CCCCC1 (configuration not stated),inactive,inactive,inactive,inactive,inactive,inactive,inactive,inactive,inactive,–
C[Si](O[Si](C)(C)C)O[Si](C)(C)C,inactive,inactive,inactive,inactive,inactive,inactive,inactive,inactive,inactive,inactive
Cc1ccc(N(C)C)cc1,inactive,inactive,inactive,inactive,inactive,inactive,inactive,inactive,inactive,–
COc1ccc(Nc2ccccc2)c(C)c1,inactive,inactive,inactive,inactive,inactive,inactive and 48.6 µM (active),inactive,inactive,inactive,inactive
O=C(OCCOCCOC(=O)c1ccccc1)c1ccccc1,inactive,inactive,inactive,inactive,inactive,inactive,inactive,inactive,inactive,inactive
CCCCCCCCCCCCS,inactive,inactive,inactive,inactive,inactive,inactive,inactive,inactive,inactive,inactive
C[C@H]1C[C@H]2[C@@H]3CCC4=CC(=O)C=C[C@]4(C)[C@@]3(F)[C@@H](O)C[C@]2(C)[C@@]1(O)C(=O)CO,inactive,inactive,inactive,inactive,inactive,inactive,inactive,inactive,inactive,inactive
C#CCN(C)Cc1ccccc1,inactive,inactive,inactive,inactive,inactive,inactive,inactive,inactive,inactive,inactive
CCCC(C)=O,inactive,inactive,inactive,inactive,inactive,inactive,inactive,inactive,inactive,–
CC1CCC2CC1C2(C)C (configuration not stated),inactive,inactive,inactive,inactive,inactive,inactive,inactive,inactive,inactive,inactive
CN(C)CCCN,inactive,inactive,inactive,inactive,inactive,inactive,inactive,inactive,inactive,inactive
c1ccc(OCCOc2ccccc2)cc1,inactive,inactive,inactive,inactive,inactive,24.3 µM (active),inactive,inactive,inactive,inactive
CCC(O)OCCCOC (configuration not stated),inactive,inactive,inactive,inactive,inactive,inactive,inactive,inactive,inactive,–
c1ccc2c(c1)ccc1ccccc12,inactive,inactive,inactive,inactive,inactive,59.5 µM (active),inactive,inactive,inactive,inactive
CC(=O)CC(=O)Nc1ccccc1C,inactive,inactive,inactive,inactive,inactive,inactive,inactive,inactive,inactive,–
